High-throughput results deposited in PubChem BioAssay by National Center for Advancing Translational Sciences (NCATS).
In the library only some 7.5% were active in any assay of this set; here they are far more common.
Rab9 promoter act: Rab9 promoter activation. AID 485297. Potency, µM (doses to about 9.22 µM), usual class: activators. Huh7 Rab9 promoter-luciferase reporter, luminescence, 24 h. 2.8% of 320,000 active; further: nearly all actives have a fitted effect of over 60% in size
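Stable Rab9-luc Huh7, 1500 cells/well, 2 h settle; cmpd in DMSO, 24 h, 37 °C/5% CO2; luciferase reagent 10 min RT; luminescence.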
SMN2 splice enh: SMN2 splice variant enhancement | HEK293 SMN2-luciferase splicing reporter, luminescence, 30-36 h | Potency, µM (highest dose often 46.1 µM), usual class: activators | 2.8% of 210,000 active; further: nearly all actives have a fitted effect of over 55% in size
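qHTS luciferase splicing reporter: luminescence rises when SMN2 exon 7 is included in transfected HEK293 cells. Compound exposure lasted 30-36 h at 37C, with 4.5 mM final sodium butyrate as control, followed by a ONE-Glo read.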
ELG1 genotox: induces genotoxicity in HEK293T cells with luciferase-tagged ELG1; HEK293T ELG1-luciferase reporter, luminescence, 16 h; Potency, µM (doses to about 46 µM), most hits filed as activators; 1.3% of 330,000 active; AID 504466; further: nearly all actives have a fitted effect of over 60% in size
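Reporter readout depends on ELG1 protein level, which increases with genetic stress. After 16 hr compound exposure at 37 °C, luciferase activity was quantified using ONE-Glo.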
Luc counter: Kinase-Glo luciferase inhibition (counter-screen); Potency, µM (titrated, usually from 38.3 µM), hits mostly inhibitors; AID 1379; 0.28% of 200,000 active; Kinase-Glo luciferase, ATP luminescence, 8 min; further: nearly all actives have a fitted effect of over 60% in size
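Recombinant Kinase-Glo luciferase, 10 uM ATP (linear range), luciferin; imidazole pH 7.2 / KCl / MgCl2 / Tween / BSA buffer; 8 min RT; luminescence.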
NPC1 prom act: activators of NPC1 promoter; Potency, µM (titrated, usually from 9.22 µM), most hits filed as activators; Huh7 NPC1 promoter luciferase reporter, 24 h; 2.4% of 320,000 active; AID 485313; further: nearly all actives have a fitted effect of over 60% in size
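Luminescence read-out of NPC1 promoter-driven luciferase in stably transfected Huh7 cells; compounds delivered in DMSO and left 24 h at 37C, 5% CO2, qHTS titration format.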
FLuc modulator: firefly luciferase modulation, counter-screen for miR-21 project; Potency, µM (series often up to 57.5 µM), usual class: inhibitors; purified FLuc, Km substrates, luminescence inhibition; AID 588342; 6.9% of 360,000 active; further: nearly all actives have a fitted effect of over 55% in size
Target sequence (P08659 whole entry, looked up): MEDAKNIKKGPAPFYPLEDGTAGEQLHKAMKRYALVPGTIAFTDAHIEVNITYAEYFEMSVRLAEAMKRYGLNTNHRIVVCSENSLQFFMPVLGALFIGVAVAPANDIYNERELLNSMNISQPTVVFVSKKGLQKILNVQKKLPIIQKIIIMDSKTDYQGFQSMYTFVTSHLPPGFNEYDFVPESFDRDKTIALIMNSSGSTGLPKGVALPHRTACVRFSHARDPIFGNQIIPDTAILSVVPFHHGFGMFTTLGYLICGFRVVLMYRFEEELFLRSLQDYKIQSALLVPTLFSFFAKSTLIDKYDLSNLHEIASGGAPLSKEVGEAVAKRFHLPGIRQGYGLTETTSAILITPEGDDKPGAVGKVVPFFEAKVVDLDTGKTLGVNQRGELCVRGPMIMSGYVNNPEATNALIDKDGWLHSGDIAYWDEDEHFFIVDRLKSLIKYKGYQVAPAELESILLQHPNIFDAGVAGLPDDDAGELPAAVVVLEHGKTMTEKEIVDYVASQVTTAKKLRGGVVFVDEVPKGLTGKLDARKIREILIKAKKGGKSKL
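Purified P. pyralis luciferase (10nM final) with 10uM D-luciferin and 10uM ATP (Km levels) in 50mM Tris acetate pH 7.5, 10mM Mg acetate, 0.01% Tween-20, 0.05% BSA; qHTS 6-point titration, ~60 µM downward; luminescence read.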
Numbers stand for hits; n = inactive; u = inconclusive; x = not tested or not shown; [ ] = dose if it differs, or a comment. The call rests on the fitted dose curve; in most records, active means well fitted curve in the direction sought with a large enough effect; inconclusive means small, poorly fitted or top-dose-only effect, or another doubt; inactive means no such curve, though single readings can be large; an effect the other way counts as inactive or inconclusive.

SMILES	Rab9 promoter act	SMN2 splice enh	ELG1 genotox	Luc counter	NPC1 prom act	FLuc modulator
O=C(NCC(F)(F)F)Nc1cccnc1	n	n	n	n	n	n
COc1ccc(NC(=O)C/C(C)=N/NC(=O)c2cccs2)c([N+](=O)[O-])c1	n	x	u	x	n	n
NC(=S)NNC(=O)c1cccc(Br)c1	n	n	n	n	n	n
CC(C)(C)n1ncc2c(=O)n(CC(=O)c3ccccc3)cnc21	4.5µM	13µM	n	n	u	24µM
CCOC(=O)Cn1cc(Cl)cc(C(=O)Nc2ccccc2)c1=O	n[1.84 µM]	x	n	x	n	17µM
Cc1ccc(CC2CC(=O)N(c3ncccn3)C2=O)cc1 (stereo not drawn)	n	x	n	x	n	n
Cc1nn(C)c(C)c1S(=O)(=O)N(CC(=O)NCCc1ccc(Cl)cc1)c1ccc(C(C)C)cc1	x	n	x	x	x	n
O=C(Nc1nc2c(s1)COc1ccccc1-2)c1cccs1	n	n	n	n	n	13.5µM
CCCN(C(=O)Cn1ncc2c([nH]c3ccccc32)c1=O)c1ccc(F)cc1	x	x	x	x	x	n
CCCCC/C=C\C/C=C\C=C\[C@@H](O)C/C=C\CCCC(=O)O	x	n	x	n	x	x
Cc1cccc(NC(=O)Cc2c(F)cccc2Cl)n1	3.16µM	x	u	x	2.51µM	15.1µM
CCOC(=O)c1c(C)oc2c1c(C(c1cccnc1)N1CCN(C)CC1)c(O)c1ccccc12 (stereo not drawn)	n	x	u	n	n	n[2.3 µM]
Cc1ncoc1C(=O)Nc1ccc2c(c1)OCCO2	2.5µM	16µM	u	u	3.2µM	12µM
COc1cccc(-c2cc3onc(-c4ccccc4)c3c(=O)n2C)c1	0.4µM	x	u	x	0.71µM	0.85µM
Cc1cc(Br)c(OCc2ccc(C(=O)N/N=C3\CC4CC=CC34)cc2)c(Br)c1 (stereo not drawn)	n	n	n	n	n	n
O=S1(=O)c2ccccc2N(Cc2cccc(F)c2)c2ccccc21	x	x	x	x	x	n
COc1cc(/C=C/c2ccc3cccc(O)c3n2)ccc1O	3.2µM	x	16µM	x	u	6.7µM
CCOC(=O)c1cnc2c(-c3ccccc3)c(C)nn2c1N	n	n	u	n	n	u
COc1cccc2cc(-c3nc(-c4cccs4)no3)c(=O)oc12	x	n	x	x	x	0.076µM
Nc1cccc2c1C(=O)N(C(=O)c1ccco1)C2=O	n	x	n	x	n	n
O=C(Nc1nc2c(s1)CCc1ccccc1-2)c1cccs1	u	n	n	n	u	13.5µM
CCOC(=O)COc1ccc([N+](=O)[O-])cc1-c1ccnc2cc(-c3ccc(C)cc3)nn12	x	n	x	x	x	n
CCC(C)NC(=O)Cc1c(C)c2cc3c(cc2oc1=O)OC(C)(C)CC3 (stereo not drawn)	3.98µM	x	n	x	u	u
Cc1ccc(S(=O)(=O)Nc2ccc(-c3cn4ccc(C)cc4n3)cc2)cc1	n	x	n	x	n	u
O=C(Nc1ccc(N2CCOCC2)c(Cl)c1)c1ccc(Br)o1	3.2µM	4.5µM	u	n	1.4µM	8.5µM
SMILES	Rab9 promoter act	SMN2 splice enh	ELG1 genotox	Luc counter	NPC1 prom act	FLuc modulator
CC(C)C(NC(=O)OCc1ccccc1)C(=O)OCC(=O)N1CCCCC1 (stereo not drawn)	u	u	20.6µM	n	n	16.9µM
C/C(=N\OCc1ccc(C#N)cc1)c1ccccc1	3.2µM	16µM	18µM	n	u	11µM
Fc1cccc(CNc2ncnc3ccc(-c4ccccc4Cl)cc23)c1	n	x	x	x	n	u
c1ccc(Nc2ccc(-n3ccnc3)nn2)cc1	n	n	n	n	n	u
O=C(/C=C/c1ccc(Cl)cc1)NC(=S)Nc1ccc(CN2CCOCC2)cc1	n	x	u	n	n	n
COC(=O)c1c(NC(=O)CSc2nnc(C)c(=O)[nH]2)sc(C)c1C	n	n	u	n	n	u
CN1CCN(C(=O)CSc2nc3ccc(NC(=O)c4ccccc4F)cc3s2)CC1	n	x	n	x	n	19µM
Cc1ccc(N2CCN(/N=C/C(Cl)=C/c3ccccc3)CC2)cc1	n	n	n	n	n	n
CCOC(=O)CNc1oc(-c2ccccc2)nc1-c1ccccc1	x	n	x	n	x	x
Cc1ccc(C(=O)Nc2ncc([N+](=O)[O-])s2)cc1	0.025µM	x	u	x	0.032µM	0.12µM
CCc1ccc(NC(=O)c2cnc3n(c2=O)CCS3)cc1	4µM	n	9.2µM	n	n	9.5µM
CCOC(=O)c1csc(-c2ccc3c(c2)CCO3)n1	2.24µM	x	u	x	3.55µM	4.78µM
C/C(=N/NC(=O)c1ccc2c(c1)OCO2)c1cccc(NC(=O)C(C)(C)C)c1	n	n	n	n	n	16.9µM
Cn1ccc2cc(S(=O)(=O)N3CCCN(C(=O)Nc4ccccc4Br)CC3)ccc21	x	x	x	x	x	n
CC(=O)Nc1ccc(-c2cc(C(=O)O)c3ccccc3n2)cc1	n	x	n	x	n	3.38µM
COC(=O)c1c(-c2ccc(Cl)cc2)noc1N1CCN(c2cccc(OC)c2)CC1	x	x	x	x	x	n
CCCCNC(=S)NNC(=O)c1cc(-c2ccncc2)nc2ccccc12	n	x	n	x	n	9.5µM
S=C(NCCc1ccccc1)NN=C1CCCCCC1	u	13µM	u	n	u	17µM
Cc1ccn(-c2ccc(NC(=O)c3cccs3)cc2)n1	0.63µM	x	u	x	0.71µM	3µM
COc1ccc(OC)c(-c2csc(NC(=O)CN3C(=O)NC4(CCCC4)C3=O)n2)c1	n	x	n	x	n	n
N#Cc1ccc(/C=N/NC(=O)c2ccccc2F)cc1	n	u	u	n	n	u
O=C(Nc1ccc(N2CCOCC2)cc1)c1cnccn1	0.32µM	x	u	x	u	1.9µM
CCCn1nnc(NC(=O)Cc2ccccc2)n1	n	n	n	n	n	n
O=C(Nc1ccc2ccccc2c1)c1ccc(Cl)cc1	0.32µM	x	0.92µM	x	0.5µM	0.54µM
COc1ccc(CCNC(=O)C(=O)NCc2ccc(Cl)cc2)cc1OC	n	n	u	n	n	n
SMILES	Rab9 promoter act	SMN2 splice enh	ELG1 genotox	Luc counter	NPC1 prom act	FLuc modulator
COCc1cc(=O)n2[nH]c(C(C)(C)C)cc2n1	n	x	n	x	n	n
O=C(Nc1nc2nccc(-c3ccccc3)n2n1)c1ccccc1	2.5µM	x	u	x	2.8µM	u
O=C(Nc1ccc2c(c1)CCC2)c1cc2ccccc2o1	1.26µM	12.6µM	1.64µM	n	1.26µM	1.35µM
Cc1ccc(CNC(=O)c2oc3ccc(S(=O)(=O)N4CCOCC4)cc3c2C)cc1	n	5.6µM	n	n	n	n
CCc1ccc(C(=O)c2cn(CC(=O)Nc3ccc4c(c3)OCO4)c3ccc(OC)cc3c2=O)cc1	x	n	x	x	x	n
COc1ccc(N/C=C/C(=O)c2ccc(Cl)cc2)cc1	0.71µM	4.5µM	3.7µM	n	0.79µM	0.6µM
